Calls of active or inactive are those of the source. The calls were made as follows: active = hit-call score of the fitted dose curve at least 0.9, where 1 is the maximum; inactive = score below 0.9.

The assay is described as follows: BSK_BT_Bcell_Proliferation: Viability Assessment in the BioMAP Diversity Plus: BT Assay for B cell Proliferation (AID 2284227). The note with it: primary human B cells with PBMC. In a few lines: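 Read-out is absorbance at 560 nm from sulforhodamine B staining of total protein, reflecting relative cell numbers in a human B cell and PBMC co-culture after 72 h of chemical exposure. Values were referenced to DMSO.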
For `Oc1ccc(Cc2ccc(O)cc2)cc1`, the outcome was inactive.

The AC50 is the concentration at which the activity in the assay is half-maximal. As to `O=C1C=CC(=O)c2ccccc21`, the AC50 is 0.825 µM (active).

On to `CCOP(=S)(OCC)SCS(=O)(=O)C(C)(C)C`, for which the result was inactive.

Take `Nc1c(Oc2ccccc2)cc(O)c2c1C(=O)c1ccccc1C2=O`: the result was inactive.

Regarding `O=c1oc2ccccc2c(O)c1C(CC(O)c1ccc(-c2ccc(Br)cc2)cc1)c1ccccc1` (centres undefined), the result was inactive.

In the case of `[Cl][Sn]([c]1ccccc1)([c]1ccccc1)[c]1ccccc1`, the AC50 was 0.423 µM (active).

`O=S(=O)(c1ccc(Cl)cc1)c1cc(Cl)c(Cl)cc1Cl`: the AC50 was 30.1 µM (active).

With `Cc1cccc(OP(=O)(Oc2cccc(C)c2)Oc2cccc(C)c2)c1`, the outcome was inactive.

`CC(C)(C)c1cc([N+](=O)[O-])cc(C(C)(C)C)c1O`: the AC50 was 13.3 µM (active).

For `c1ccc2sc(SNC3CCCCC3)nc2c1`, the AC50 is 29.3 µM (active).

As for `CCCCCCCCCCCCN(C)C`, the outcome was inactive.

As to `N#CCCC(Br)(C#N)CBr` (centres undefined), the AC50 is 6.35 µM (active).

On to `O=[N+]([O-])c1ccc(Nc2ccccc2)cc1`, for which the outcome was inactive.

As to `C=CC(Cl)CCl` (centres undefined), the result was inactive.

As to `CCOP(=O)(OCC)SCCSCC`, the outcome was inactive.

For `O=S(=O)(C(Cl)(Cl)Cl)C(Cl)(Cl)Cl`, the AC50 is 2.48 µM (active).

With `CCOP(=S)(OCC)OP(=S)(OCC)OCC`, the outcome was inactive.

With `C[C@]12CC[C@@H](O)C[C@@H]1CC[C@@H]1[C@@H]2CC[C@]2(C)C(=O)CC[C@@H]12`, the result was inactive.

With `CC(C)=CC1C(C(=O)OCc2cccc(Oc3ccccc3)c2)C1(C)C` (centres undefined), the half-maximal activity concentration (AC50) was 31.4 µM (active).

As to `Nc1ccc(N)cc1`, the outcome was inactive.

As to `CC(C)N(C(=O)CCl)c1ccccc1`, the AC50 is 9.93 µM (active).

Turning to `CCOC(=O)CC(=O)CCl`, the AC50 was 16.9 µM (active).

Regarding `Cc1ccccc1OP(=O)(Oc1ccccc1)Oc1ccccc1`, the result was inactive.

As to `Cc1cc(Cl)ccc1OC(C)C(=O)O` (centres undefined), the result was inactive.

Regarding `COCC(=O)N(c1c(C)cccc1C)[C@H](C)C(=O)OC`, the outcome was inactive.

Regarding `Cc1cc(C(C)(C)c2ccc(O)c(C)c2)ccc1O`, the result was inactive.

Turning to `CCOC(=O)C(SP(=S)(OC)OC)c1ccccc1` (centres undefined), the outcome was inactive.

With `O=C(CCl)NCO`, the result was inactive.

In the case of `Oc1cccc(-c2ccccc2)c1`, the result was inactive.

Values taken from PubChem BioAssay (EPA / NIEHS).
